Consider 17 compounds from PubChem BioAssay (EPA / NIEHS).

Activity calls are given as the source filed them. Rule for the calls: active = hit-call score of the fitted dose curve at least 0.9, where 1 is the maximum; inactive = score below 0.9.

Test [1] is described as follows: ATG_CRE_CIS: Attagene CIS-FACTORIAL HepG2 Assay for human cAMP Responsive Element (CRE) binding protein 3 (AID 2282926). The settings on record: HepG2 CRE cis-reporter, Attagene multiplexed mRNA; actives raise or lower the signal. The procedure, abridged:
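Capillary electrophoresis of 6-FAM-labelled, HpaI-digested PCR products quantified reporter transcripts. These came from HepG2 transiently transfected with cis-element reporters and exposed to test chemicals for 24 hours, with DMSO defining baseline activity.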

Test [2] deals with CCAAT/enhancer-binding protein beta (Homo sapiens) (UniProt P17676). The test can be described thus: ATG_C_EBP_CIS: Attagene CIS-FACTORIAL HepG2 Assay for human CCAAT/Enhancer Binding Protein (C/EBP) beta (AID 2282927). The settings on record: HepG2 Attagene cis-factorial transcription factor reporter; actives raise or lower the signal. The method, boiled down:
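RT-PCR/capillary electrophoresis fluorescence of reporter mRNA, 24 h post-dose, in HepG2 cells carrying transfected cis-promoter reporter units. Bidirectional curve fitting against DMSO baseline captures gain or loss of signal.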

The nature of test [3]: ATG_CMV_CIS: Attagene CIS-FACTORIAL HepG2 Assay for human CMV (Internal Marker) (AID 2282928).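 Note: endpoint acts as a background internal control marker rather than a target.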 The settings on record: HepG2 CMV promoter reporter, transcription factor profiling; actives raise or lower the signal. The method, boiled down: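 Fluorescence intensity of RT-PCR-derived reporter fragments, resolved by capillary electrophoresis, gives the signal. HepG2 liver cells bearing transfected cis-element reporters were treated 24 h; activity in either direction was fit relative to DMSO-treated controls.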

Test [4] addresses Aryl hydrocarbon receptor (Homo sapiens) (UniProt P35869). The test can be described thus: ATG_Ahr_CIS: Attagene CIS-FACTORIAL HepG2 Assay for human Aryl Hydrocarbon Receptor (Ahr) (AID 2282930). To be noted: HepG2 AhR cis-factorial reporter transcription; actives raise or lower the signal. The method, boiled down: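 HepG2 cells transiently transfected with cis-element-driven multiplexed reporter transcription units; endogenous transcription factor activity measured as reporter mRNA 24 h after dosing. RT-PCR, 6-FAM labelling, HpaI digestion, capillary electrophoresis; bidirectional fitting versus DMSO baseline.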

A short description of test [5]: ATG_AP_1_CIS: Attagene CIS-FACTORIAL HepG2 Assay for human Activator Protein 1 (AP-1) (AID 2282931). To be noted: HepG2 Attagene cis-factorial AP-1 reporter mRNA; actives raise or lower the signal. The method, boiled down: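 Bidirectional concentration-response fitting against DMSO controls. Underlying signal: reporter mRNA from cis-promoter constructs in transiently transfected HepG2, measured after 24 h by RT-PCR and capillary electrophoresis.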

Test [6] can be described thus: ATG_AP_2_CIS: Attagene CIS-FACTORIAL HepG2 Assay for human Activator Protein 2 (AP-2) (AID 2282932). The settings on record: HepG2 AP-2 cis-reporter, Attagene transcription factor profiling; actives raise or lower the signal. The procedure, abridged: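 Cells (HepG2) transfected with promoter-driven reporter constructs, treated 24 h. Total RNA reverse-transcribed, reporter cDNA PCR-amplified, FAM-labelled by primer extension, digested, resolved by capillary electrophoresis. Activity fitted both directions versus DMSO.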

The nature of test [7]: ATG_BRE_CIS: Attagene CIS-FACTORIAL HepG2 Assay for human Bone Morphogenetic Protein (BMP) Response Element (BRE) (AID 2282933). To be noted: HepG2 BMP response element reporter, Attagene transcription factor profiling; actives raise or lower the signal. The procedure, abridged:
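Endogenous transcription factor activity at a BMP response element was monitored in transfected HepG2 cells 24 h after dosing. Fluorescent RT-PCR products were resolved by capillary electrophoresis, and activity was fitted in both directions versus DMSO.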

Test [8] concerns the target Transcription factor E2F1 (Homo sapiens) (UniProt Q01094). In words: ATG_E2F_CIS: Attagene CIS-FACTORIAL HepG2 Assay for human E2F Transcription Factor 1 (AID 2282935). To be noted: HepG2 Attagene cis-reporter, E2F reporter RNA transcripts; actives raise or lower the signal. The method, boiled down:
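First, HepG2 cells were transfected with reporter transcription units. Next, they were dosed for 24 h. Then RNA was isolated, converted to cDNA, PCR-amplified, FAM-labeled, HpaI-digested and analyzed by capillary electrophoresis.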

In test [9] the target is Retinoic acid receptor alpha (Homo sapiens) (UniProt P10276). In words: ATG_DR5_RAR_CIS: Attagene CIS-FACTORIAL HepG2 Assay for human Retinoic Acid Receptor Alpha (RARE), DR5 submotif (AID 2282934).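 For AC50: reporter responds to endogenous RAR alpha beta and gamma in HepG2 not RARA alone.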 The settings on record: HepG2 Attagene cis-factorial RARE DR5 reporter, mRNA; actives raise or lower the signal. The method, boiled down: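 HepG2 cells transiently transfected with multiplexed reporter units under cis (DR5 RARE) promoters, so endogenous transcription factor activity is measured. After 24 h compound exposure, reporter mRNA is quantified by RT-PCR with fluorescent labelling and capillary electrophoresis; bidirectional fitting versus DMSO.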
Chain of Retinoic acid receptor alpha (Homo sapiens) (P10276 whole entry, looked up): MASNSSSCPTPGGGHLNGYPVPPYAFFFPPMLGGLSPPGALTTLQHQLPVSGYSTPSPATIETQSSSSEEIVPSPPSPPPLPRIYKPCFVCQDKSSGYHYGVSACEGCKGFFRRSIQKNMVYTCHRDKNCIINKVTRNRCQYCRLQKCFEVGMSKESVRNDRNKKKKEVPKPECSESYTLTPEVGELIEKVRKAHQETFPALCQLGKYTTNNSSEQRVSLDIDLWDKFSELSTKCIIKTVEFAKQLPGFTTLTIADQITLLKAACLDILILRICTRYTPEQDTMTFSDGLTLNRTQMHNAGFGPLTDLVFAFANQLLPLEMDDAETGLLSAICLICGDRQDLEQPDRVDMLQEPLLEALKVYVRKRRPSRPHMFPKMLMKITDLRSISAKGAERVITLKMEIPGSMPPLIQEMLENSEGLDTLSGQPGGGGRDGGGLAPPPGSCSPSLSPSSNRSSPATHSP

Chain of Aryl hydrocarbon receptor (Homo sapiens) (P35869 whole entry, looked up): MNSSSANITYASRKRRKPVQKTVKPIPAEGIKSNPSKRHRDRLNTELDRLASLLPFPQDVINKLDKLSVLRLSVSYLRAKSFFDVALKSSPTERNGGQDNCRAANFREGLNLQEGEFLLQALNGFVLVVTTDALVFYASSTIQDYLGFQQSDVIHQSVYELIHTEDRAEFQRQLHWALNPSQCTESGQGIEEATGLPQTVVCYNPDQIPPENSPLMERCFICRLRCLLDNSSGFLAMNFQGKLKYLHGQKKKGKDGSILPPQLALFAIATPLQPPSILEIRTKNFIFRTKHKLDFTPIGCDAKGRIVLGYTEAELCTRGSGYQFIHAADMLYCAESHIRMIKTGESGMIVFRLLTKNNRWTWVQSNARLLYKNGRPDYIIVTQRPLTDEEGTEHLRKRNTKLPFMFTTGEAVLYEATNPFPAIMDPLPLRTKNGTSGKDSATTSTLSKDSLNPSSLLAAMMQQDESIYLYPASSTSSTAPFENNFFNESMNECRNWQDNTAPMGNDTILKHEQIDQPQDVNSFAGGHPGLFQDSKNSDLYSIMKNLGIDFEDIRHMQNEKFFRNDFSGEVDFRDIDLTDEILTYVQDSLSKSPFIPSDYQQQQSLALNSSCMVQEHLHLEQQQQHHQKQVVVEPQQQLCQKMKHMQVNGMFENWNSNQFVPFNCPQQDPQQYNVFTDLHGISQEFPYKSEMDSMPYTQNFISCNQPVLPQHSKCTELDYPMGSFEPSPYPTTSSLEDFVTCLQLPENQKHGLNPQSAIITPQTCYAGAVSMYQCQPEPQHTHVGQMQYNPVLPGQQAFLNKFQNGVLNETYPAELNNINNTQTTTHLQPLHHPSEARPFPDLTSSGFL
Chain of Transcription factor E2F1 (Homo sapiens) (Q01094 whole entry, looked up): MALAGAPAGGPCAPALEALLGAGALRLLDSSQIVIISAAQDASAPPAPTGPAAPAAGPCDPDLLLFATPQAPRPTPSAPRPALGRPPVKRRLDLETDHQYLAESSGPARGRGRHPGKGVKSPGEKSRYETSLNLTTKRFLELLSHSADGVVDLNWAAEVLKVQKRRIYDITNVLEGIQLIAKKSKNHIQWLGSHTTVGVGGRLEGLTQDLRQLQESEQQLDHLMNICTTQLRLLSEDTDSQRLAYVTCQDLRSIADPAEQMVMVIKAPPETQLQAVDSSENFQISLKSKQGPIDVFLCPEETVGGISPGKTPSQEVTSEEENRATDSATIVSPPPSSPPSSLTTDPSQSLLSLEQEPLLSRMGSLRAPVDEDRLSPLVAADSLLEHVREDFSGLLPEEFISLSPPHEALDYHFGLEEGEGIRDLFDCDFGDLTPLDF
Chain of CCAAT/enhancer-binding protein beta (Homo sapiens) (P17676 whole entry, looked up): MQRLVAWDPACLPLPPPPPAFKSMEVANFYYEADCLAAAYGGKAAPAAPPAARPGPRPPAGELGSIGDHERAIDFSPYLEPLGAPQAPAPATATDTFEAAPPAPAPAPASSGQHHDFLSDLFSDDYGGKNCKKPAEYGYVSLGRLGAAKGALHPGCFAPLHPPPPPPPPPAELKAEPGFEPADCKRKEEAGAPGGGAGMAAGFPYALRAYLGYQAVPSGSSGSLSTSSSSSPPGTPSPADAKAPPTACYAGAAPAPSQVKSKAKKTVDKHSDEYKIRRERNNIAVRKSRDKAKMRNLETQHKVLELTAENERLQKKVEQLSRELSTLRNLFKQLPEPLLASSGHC

With `CC(C)C[C@H]1C(=O)N2CCC[C@H]2[C@]2(O)O[C@](NC(=O)[C@@H]3C=C4c5cccc6[nH]c(Br)c(c56)C[C@H]4N(C)C3)(C(C)C)C(=O)N12`, the call in test [1], in test [2], in [3], in test [4], in [5] and in test [6] was inactive. Moreover, the compound was called inactive in test [7] and in [8].

With `Nc1ccc(S(=O)(=O)O)c(N)c1`, the result in test [1], in [2], in [3], in [4], in [5] and in test [6] was inactive. Also, the compound was called inactive in test [7] and in [8].

Turning to `Cc1ccc(O)c(C(C)(C)C)c1`, the outcome in test [1], in test [2], in test [3], in [4], in test [6] and in [7] was inactive. The outcome in test [8] was inactive. Further, the AC50 in test [5] is 100 µM (active).

Consider `CCCCOCCOCCSC#N`, for which the compound was classed as inactive in [1], in test [2], in [3], in test [4], in test [5] and in [6]. For the same compound, the call in test [7], in test [9] and in [8] was inactive.

For the compound `CCCCC(CC)COCCC#N` (stereo not given), the compound was called inactive in [1], in test [2], in test [3], in [4], in test [5] and in test [6]. The compound was classed as inactive in test [7] and in [8].

For the compound `CN(C)CCOCCN(C)C`, the compound was called inactive in test [1], in test [2], in [3], in [4], in test [5] and in [6]. Further, the result in test [7] and in test [8] was inactive.

On to `CC1(C)CCC(C)(C)c2cc(C(=O)Nc3ccc(C(=O)O)cc3)ccc21`, for which the compound was called inactive in [1], in [2], in [3], in test [4], in test [5] and in test [7]. Further, in test [8], the outcome was inactive. In test [6], the AC50 was 66.6 µM (active).

Turning to `CC(=O)O[C@H](CC(=O)[O-])C[N+](C)(C)C`, the compound was classed as inactive in [1], in [2], in [3], in [4], in test [5] and in test [6]. The outcome in test [7] and in [8] was inactive.

Take `CC(c1cc2ccccc2s1)N(O)C(N)=O` (stereo not given): the result in test [1], in [2], in test [3], in [5], in [6] and in test [7] was inactive. For the same compound, in test [8], the outcome was inactive. The AC50 in test [4] was 38.2 µM (active).

In the case of `Clc1nc(C(Cl)(Cl)Cl)c(Cl)c(Cl)c1Cl`, the result in test [1], in test [2] and in test [7] was inactive. Besides, the AC50 in test [3] is 24.9 µM (active); in [4], 12.6 µM (active); in test [5] it was 28.8 µM (active); in [8], 22.6 µM (active).

Consider `CCCCC[Si](OCC)(OCC)OCC`, for which the call in test [1], in test [2], in [3], in [4], in test [5] and in [6] was inactive. Also, the compound was called inactive in test [7] and in test [8].

For the compound `O=Cc1ccc(Cl)c([N+](=O)[O-])c1`, the AC50 in test [1] was 129 µM (active); in test [3] it was 168 µM (active); in [5], 25.8 µM (active); in [7] it was 131 µM (active). Besides, the result in [2], in [4], in [6] and in [8] was inactive.

On to `Cc1c(Cl)c(=O)oc2cc(O)ccc12`, for which the call in test [1], in [4], in [5], in [6], in test [7] and in [8] was inactive. Also, the AC50 in test [2] is 129 µM (active); in test [3], 63 µM (active).

Take `CCC(=O)OCCC(C)CCC=C(C)C` (stereo not given): the compound was called inactive in test [1], in test [2], in [3], in test [4], in test [6] and in test [7]. The outcome in test [8] was inactive. Further, in test [9], the AC50 was 72.4 µM (active).

As for `O=C(Oc1ccccc1)c1ccc(O)cc1`, the call in test [1], in test [2], in [3], in test [4], in test [6] and in test [7] was inactive. Also, the compound was called inactive in test [8].

`Cc1ccc(C(=O)c2cc(O)c(O)c([N+](=O)[O-])c2)cc1`: the result in [1], in [2], in [4], in test [5] and in [8] was inactive. Further, the figures for the AC50 in test [3], in test [6] and in test [7] were 26.3 µM (active), 27.2 µM (active) and 56 µM (active), respectively.

As for `COc1cc2ncnc(Nc3cccc(Cl)c3)c2cc1OC`, the compound was called inactive in [1], in test [2], in test [3], in [4], in test [5] and in test [7]. The compound was called inactive in [8]. The AC50 in [6] was 5.09 µM (active).
